PubChem BioAssay (NCATS)
Records with an inconclusive call do not appear. Activity calls are given as the source filed them. Unless noted, calls follow the shape of the dose curve; as a rule, active = well fitted curve in the direction sought with a large enough effect; inconclusive = small, poorly fitted or top-dose-only effect, or another doubt; inactive = no such curve, though single readings can be large; an effect the other way counts as inactive or inconclusive.

Experiments:
[1] = biological target: Ubiquitin carboxyl-terminal hydrolase 2 (Homo sapiens) (UniProt O75604); assay: qHTS Validation Assay for Inhibitors of Ubiquitin-specific Protease USP2a Using CHOP2 as the Reporter (AID 463106)
Chain of Ubiquitin carboxyl-terminal hydrolase 2 (Homo sapiens) (O75604 whole entry, looked up): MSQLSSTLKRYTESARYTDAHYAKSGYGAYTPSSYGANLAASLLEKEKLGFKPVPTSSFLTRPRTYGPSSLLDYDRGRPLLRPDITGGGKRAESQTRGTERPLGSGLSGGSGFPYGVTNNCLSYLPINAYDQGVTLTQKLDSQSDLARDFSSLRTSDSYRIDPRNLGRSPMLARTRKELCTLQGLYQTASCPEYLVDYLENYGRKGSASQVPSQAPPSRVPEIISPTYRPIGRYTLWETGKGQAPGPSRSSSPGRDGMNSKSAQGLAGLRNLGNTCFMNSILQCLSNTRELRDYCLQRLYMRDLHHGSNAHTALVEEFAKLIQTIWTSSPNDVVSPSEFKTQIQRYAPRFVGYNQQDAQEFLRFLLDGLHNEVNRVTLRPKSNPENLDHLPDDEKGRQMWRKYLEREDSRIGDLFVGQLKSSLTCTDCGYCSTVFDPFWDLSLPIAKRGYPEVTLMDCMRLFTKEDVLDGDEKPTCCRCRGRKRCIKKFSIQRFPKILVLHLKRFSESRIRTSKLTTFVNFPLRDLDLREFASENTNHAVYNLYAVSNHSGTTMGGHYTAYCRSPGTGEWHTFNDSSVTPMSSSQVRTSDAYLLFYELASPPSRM
Summary of the method: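 10nM USP2 core + cpd, 30min RT; add 25nM Ub-CHOP2/25nM substrate; 60min RT; FI 485/531nm. Buffer Tris pH 8.0, CaCl2, BME, CHAPS. Norm. to NEM = 100% inhibition; time-zero read flags fluorescent artifacts.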

[2] = biological target: DNA polymerase III PolC-type (Bacillus subtilis (strain 168)) (UniProt P13267); assay: qHTS Validation Assay for the Inhibitors of DNA Replication in Gram-Positive Bacteria (AID 485295);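 also: reconstituted holoenzyme with PolC plus beta clamp SSB and primase; PicoGreen fluorescence of double-stranded DNA made on primed circular M13 template; series mostly up to about 57 µM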
Chain of DNA polymerase III PolC-type (Bacillus subtilis (strain 168)) (P13267 whole entry, looked up): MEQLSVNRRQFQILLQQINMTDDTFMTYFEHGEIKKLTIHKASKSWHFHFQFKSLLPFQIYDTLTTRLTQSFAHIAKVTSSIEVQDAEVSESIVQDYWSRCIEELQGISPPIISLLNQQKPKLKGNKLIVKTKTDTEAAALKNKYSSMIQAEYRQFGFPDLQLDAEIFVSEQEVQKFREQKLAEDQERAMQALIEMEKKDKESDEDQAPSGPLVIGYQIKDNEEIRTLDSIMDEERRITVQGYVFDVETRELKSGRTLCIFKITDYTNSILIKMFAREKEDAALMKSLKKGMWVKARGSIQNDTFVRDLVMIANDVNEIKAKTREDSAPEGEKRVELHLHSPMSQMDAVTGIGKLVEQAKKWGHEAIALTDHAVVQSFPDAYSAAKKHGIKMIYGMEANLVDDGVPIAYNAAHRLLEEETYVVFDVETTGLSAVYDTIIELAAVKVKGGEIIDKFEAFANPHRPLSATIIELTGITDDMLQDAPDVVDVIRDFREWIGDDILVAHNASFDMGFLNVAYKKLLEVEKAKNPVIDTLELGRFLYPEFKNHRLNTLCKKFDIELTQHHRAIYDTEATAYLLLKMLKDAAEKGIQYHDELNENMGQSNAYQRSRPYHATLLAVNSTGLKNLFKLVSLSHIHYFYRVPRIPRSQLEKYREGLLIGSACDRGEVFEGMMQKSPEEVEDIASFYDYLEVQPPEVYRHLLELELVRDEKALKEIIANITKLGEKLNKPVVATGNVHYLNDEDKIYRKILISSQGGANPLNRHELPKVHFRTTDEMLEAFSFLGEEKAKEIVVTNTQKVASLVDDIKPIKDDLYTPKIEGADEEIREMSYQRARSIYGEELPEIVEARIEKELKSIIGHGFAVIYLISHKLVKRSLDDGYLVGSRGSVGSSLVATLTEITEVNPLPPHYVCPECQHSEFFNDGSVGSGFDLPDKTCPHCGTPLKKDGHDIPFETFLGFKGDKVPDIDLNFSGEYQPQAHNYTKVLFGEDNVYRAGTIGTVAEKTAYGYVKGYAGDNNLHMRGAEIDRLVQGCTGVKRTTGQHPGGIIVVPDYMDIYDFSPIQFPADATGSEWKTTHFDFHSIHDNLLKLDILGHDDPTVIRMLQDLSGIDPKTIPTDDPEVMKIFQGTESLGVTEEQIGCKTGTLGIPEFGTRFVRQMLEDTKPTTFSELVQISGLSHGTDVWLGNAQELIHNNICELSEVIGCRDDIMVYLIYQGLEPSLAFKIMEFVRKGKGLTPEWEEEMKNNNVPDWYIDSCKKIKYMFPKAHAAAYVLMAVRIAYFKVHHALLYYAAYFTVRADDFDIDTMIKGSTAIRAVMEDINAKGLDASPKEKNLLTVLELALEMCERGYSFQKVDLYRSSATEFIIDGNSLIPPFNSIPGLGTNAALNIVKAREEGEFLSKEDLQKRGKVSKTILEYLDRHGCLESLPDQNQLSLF
Summary of the method: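 Double-stranded DNA product detected by PicoGreen fluorescence after EDTA quench. Compound incubated with B. subtilis holoenzyme (PolC, beta subunit, SSB, primase) before substrate addition; primed replication of M13Gori with dNTPs and NTPs at room temperature; DMSO defines 0% inhibition.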

[3] = biological target: Tumor susceptibility gene 101 protein (Homo sapiens) (UniProt Q99816); assay: qHTS Validation Assay for Iinhibitors of HIV-1 Budding by Blocking the Interaction of PTAP/TSG101 (AID 485342; calls by dose curve)
Summary of the method: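 Fluorescence polarization of 50 nM FITC-PTAP peptide bound to 10 uM Tsg101 binding domain was read after 20 min room-temperature incubation with compounds, in 10 mM HEPES pH 7.5, 0.15 M NaCl, 0.01% Tween 20.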

[4] = biological target: Beta-2 adrenergic receptor (Homo sapiens) (UniProt P07550); assay: qHTS validation assay of beta-arrestin-biased ligands of beta2-adrenergic receptor (AID 485366)
Chain of Beta-2 adrenergic receptor (Homo sapiens) (P07550 whole entry, looked up): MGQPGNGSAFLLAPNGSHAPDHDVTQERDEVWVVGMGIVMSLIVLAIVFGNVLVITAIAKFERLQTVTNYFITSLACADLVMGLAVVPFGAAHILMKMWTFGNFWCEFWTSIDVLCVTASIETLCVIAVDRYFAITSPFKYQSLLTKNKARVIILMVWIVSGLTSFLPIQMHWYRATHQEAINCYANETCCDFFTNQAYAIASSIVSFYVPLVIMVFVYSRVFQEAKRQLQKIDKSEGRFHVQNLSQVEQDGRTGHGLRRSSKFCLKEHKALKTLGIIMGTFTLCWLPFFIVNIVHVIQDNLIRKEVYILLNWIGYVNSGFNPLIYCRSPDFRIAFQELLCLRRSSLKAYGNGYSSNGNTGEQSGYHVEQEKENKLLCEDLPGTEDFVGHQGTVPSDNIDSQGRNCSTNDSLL
Summary of the method: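 Values derive from curve-fitted %Activity of a luminescent beta-arrestin recruitment reporter; compounds tested up to 46 microM on Tango cells for 18 hr at 37 degrees C, 5% CO2.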

[5] = biological target: Thioredoxin reductase 1, cytoplasmic (Rattus norvegicus) (UniProt O89049); assay: qHTS Assay for Substrates of Mammalian Selenoprotein Thioredoxin Reductase 1 (TrxR1) (AID 488772);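 also: NADPH fluorescence in the first read after selenite addition and not the 8 min delta; series mostly up to about 57 µM; a drop in NADPH fluorescence below the no-compound background marks a TrxR1 substrate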
Chain of Thioredoxin reductase 1, cytoplasmic (Rattus norvegicus) (O89049 whole entry, looked up): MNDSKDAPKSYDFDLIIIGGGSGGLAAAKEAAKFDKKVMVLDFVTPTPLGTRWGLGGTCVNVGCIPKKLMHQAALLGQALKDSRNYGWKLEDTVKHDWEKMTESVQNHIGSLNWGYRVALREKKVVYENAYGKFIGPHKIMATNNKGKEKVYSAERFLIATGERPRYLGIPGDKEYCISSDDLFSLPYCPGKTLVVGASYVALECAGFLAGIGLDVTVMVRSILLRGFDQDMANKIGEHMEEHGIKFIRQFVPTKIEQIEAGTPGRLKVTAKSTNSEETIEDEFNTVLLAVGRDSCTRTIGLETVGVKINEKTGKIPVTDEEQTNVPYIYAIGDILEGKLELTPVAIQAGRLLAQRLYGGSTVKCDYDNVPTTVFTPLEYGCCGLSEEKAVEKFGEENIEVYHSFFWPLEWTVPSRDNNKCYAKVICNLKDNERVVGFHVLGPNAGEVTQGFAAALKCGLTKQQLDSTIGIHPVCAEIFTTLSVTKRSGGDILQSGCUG
Summary of the method: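 Quantitative HTS in Tris-HCl buffer at pH 7.5 with EDTA and Tween-20, using rat TrxR1, 400 uM NADPH and 400 uM selenite (final). A fall in initial NADPH fluorescence relative to background marked substrate behaviour.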

[6] = biological target: Flap endonuclease 1 (Homo sapiens) (UniProt P39748); assay: qHTS Validation Assay for the Inhibitors of Human Flap endonuclease 1 (FEN1) (AID 488816)
Chain of Flap endonuclease 1 (Homo sapiens) (P39748 whole entry, looked up): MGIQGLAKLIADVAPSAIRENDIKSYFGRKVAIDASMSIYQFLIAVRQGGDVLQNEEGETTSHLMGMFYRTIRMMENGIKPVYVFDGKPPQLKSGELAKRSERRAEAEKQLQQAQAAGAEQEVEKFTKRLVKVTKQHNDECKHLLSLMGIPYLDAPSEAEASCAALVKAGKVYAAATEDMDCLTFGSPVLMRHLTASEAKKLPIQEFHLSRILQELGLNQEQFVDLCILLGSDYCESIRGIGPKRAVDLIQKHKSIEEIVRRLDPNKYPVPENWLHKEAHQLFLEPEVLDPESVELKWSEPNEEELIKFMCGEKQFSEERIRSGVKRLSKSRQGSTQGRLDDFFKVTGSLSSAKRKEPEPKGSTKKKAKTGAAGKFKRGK
Summary of the method: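 Readings taken at 0 and 15 min after starting the reaction with 50 nM (final) substrate supplied the signal. Compounds had first sat with 10 nM FEN1 reagent for 15 min at room temperature. Values come from Hill-equation concentration-response fits.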

[7] = biological target: M-phase phosphoprotein 8 (Homo sapiens) (UniProt Q99549); assay: qHTS Validation Assay for Inhibitors for MPP8 Chromodomain Interactions with Methylated Histone Tails (AID 488949); also: nearly all actives have a fitted effect of over 55% in size; also: potency is read from the fitted curve at half-maximal effect
Chain of M-phase phosphoprotein 8 (Homo sapiens) (Q99549 whole entry, looked up): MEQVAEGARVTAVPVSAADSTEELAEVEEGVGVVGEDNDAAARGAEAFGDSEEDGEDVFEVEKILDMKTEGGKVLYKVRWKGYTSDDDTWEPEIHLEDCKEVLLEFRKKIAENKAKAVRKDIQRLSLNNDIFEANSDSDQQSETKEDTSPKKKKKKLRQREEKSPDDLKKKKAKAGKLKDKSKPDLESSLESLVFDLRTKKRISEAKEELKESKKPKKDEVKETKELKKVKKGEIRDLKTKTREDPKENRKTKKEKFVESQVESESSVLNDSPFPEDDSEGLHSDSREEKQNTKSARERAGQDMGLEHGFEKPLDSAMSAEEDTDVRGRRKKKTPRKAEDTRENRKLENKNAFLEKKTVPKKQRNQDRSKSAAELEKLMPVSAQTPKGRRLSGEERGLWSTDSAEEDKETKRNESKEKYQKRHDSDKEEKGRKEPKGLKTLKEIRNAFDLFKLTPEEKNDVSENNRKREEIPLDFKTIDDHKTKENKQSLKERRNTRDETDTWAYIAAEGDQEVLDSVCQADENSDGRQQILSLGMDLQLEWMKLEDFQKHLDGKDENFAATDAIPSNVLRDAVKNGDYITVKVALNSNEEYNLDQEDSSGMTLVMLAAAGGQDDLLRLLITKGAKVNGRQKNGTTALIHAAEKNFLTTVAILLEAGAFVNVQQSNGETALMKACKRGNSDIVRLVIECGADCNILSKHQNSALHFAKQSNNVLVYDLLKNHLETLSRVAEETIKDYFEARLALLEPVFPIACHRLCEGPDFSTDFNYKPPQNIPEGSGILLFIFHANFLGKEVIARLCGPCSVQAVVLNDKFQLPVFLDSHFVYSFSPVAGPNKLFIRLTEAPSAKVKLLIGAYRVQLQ
Summary of the method: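 AlphaScreen proximity signal from streptavidin donor and Ni-chelate acceptor beads (10 ug/mL each) reported binding of MPP8 to trimethyl-K9 H3(1-18) peptide, both at 50 nM. The complex formed 30 min before a 30 min compound exposure at room temperature, in PBS pH 7.4.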

[8] = biological target: Chromobox protein homolog 1 (Homo sapiens) (UniProt P83916); assay: qHTS Validation Assay for Inhibitors of HP1-beta Chromodomain Interactions with Methylated Histone Tails (AID 488953); also: nearly all actives have a fitted effect of over 50% in size; also: potency is read from the fitted curve at half-maximal effect
Chain of Chromobox protein homolog 1 (Homo sapiens) (P83916 whole entry, looked up): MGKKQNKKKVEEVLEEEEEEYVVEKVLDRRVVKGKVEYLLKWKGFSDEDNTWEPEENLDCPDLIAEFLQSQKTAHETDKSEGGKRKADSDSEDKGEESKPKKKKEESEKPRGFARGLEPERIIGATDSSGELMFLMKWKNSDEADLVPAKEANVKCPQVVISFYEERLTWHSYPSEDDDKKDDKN
Summary of the method: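 Measured as loss of AlphaScreen luminescence from streptavidin donor and nickel acceptor beads (10 ug/mL final) bridging HP1-beta and biotin-H3(1-18)K9me3, each 50 nM. Compounds met the preassembled complex for 30 min at RT.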

[9] = biological target: Methanococcus maripaludis chaperonin (MmCpn) (UniProt Q6LX38); assay: High-Throughput Screening for Modulators of Cytosolic Chaperonin Activity: MmCpn Primary Screen (AID 488978);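 also: 50 nM MmCpn enzyme hydrolysing 30 µM ATP at 37 °C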
Chain of Methanococcus maripaludis chaperonin (MmCpn) (Q6LX38 1-543): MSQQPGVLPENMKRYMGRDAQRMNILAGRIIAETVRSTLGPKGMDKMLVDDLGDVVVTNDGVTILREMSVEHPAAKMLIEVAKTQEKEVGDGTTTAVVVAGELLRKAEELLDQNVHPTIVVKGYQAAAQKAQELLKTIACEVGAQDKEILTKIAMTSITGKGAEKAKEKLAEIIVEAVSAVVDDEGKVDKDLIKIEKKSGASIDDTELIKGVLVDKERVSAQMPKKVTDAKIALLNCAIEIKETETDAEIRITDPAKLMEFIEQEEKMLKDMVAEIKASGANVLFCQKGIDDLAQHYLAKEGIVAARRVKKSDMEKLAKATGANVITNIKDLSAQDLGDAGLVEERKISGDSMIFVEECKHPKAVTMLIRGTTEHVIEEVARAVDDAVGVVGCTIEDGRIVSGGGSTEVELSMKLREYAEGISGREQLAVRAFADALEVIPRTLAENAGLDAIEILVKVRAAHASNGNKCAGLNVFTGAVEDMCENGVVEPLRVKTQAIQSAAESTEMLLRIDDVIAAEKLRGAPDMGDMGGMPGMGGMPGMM
Summary of the method: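 ATPase activity of 50 nM MmCpn was assayed with 30 uM ATP, 10 minutes at 37C, after a 5 min compound preincubation at room temperature. ADP production was read as HTRF emission at 590 and 665 nm.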

[10] = biological target: Thyrotropin receptor (Homo sapiens) (UniProt P16473); assay: qHTS Assay for Antagonists of the Thyroid Stimulating Hormone Receptor (AID 488980); also: series mostly up to about 58 µM
Summary of the method: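 Inhibition of cAMP raised by EC80 TSH (4 nM final) was read by HTRF, with lysate cAMP competing against cAMP-d2 for cryptate antibody after 30 min at room temperature. The cells were transfected HEK293 held in phosphodiesterase inhibitor RO 20-1724 at 70 uM.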

[11] = biological target: D(1A) dopamine receptor (Homo sapiens) (UniProt P21728); assay: HTS Assay for Allosteric Agonists of the Human D1 Dopamine Receptor: Primary Screen for Agonists (AID 488981)
Summary of the method: (§1)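 Calcium flux in an inducible, force-coupled HEK293 Trex D1 line (overnight at 30 C): agonist mode is the 180 s kinetic read after compound; potentiator mode is the following 180 s read after dopamine at EC20.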

[12] = biological target: D(1A) dopamine receptor (Homo sapiens) (UniProt P21728); assay: HTS Assay for Allosteric Agonists of the Human D1 Dopamine Receptor: Primary Screen for Potentiators (AID 488982); also: potency is read from the fitted curve at half-maximal effect
Summary of the method: as §1

[13] = biological target: D(1A) dopamine receptor (Homo sapiens) (UniProt P21728); assay: HTS Assay for Allosteric Agonists of the Human D1 Dopamine Receptor: Primary Screen for Antagonists (AID 488983);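 also: calcium flux response to an EC80 dopamine challenge measured with no-wash dye; nearly all actives have a fitted effect of over 65% in size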; also: potency is read from the fitted curve at half-maximal effect
Summary of the method: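 Screening of inducible HEK293 T-REx D1 cells: compound first, EC80 dopamine 180 s later, each phase read kinetically for calcium over 180 s.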

[14] = qHTS Validation Assay to Find Inhibitors of Chronic Active B-Cell Receptor Signaling (AID 485345; active = well fitted curve in the direction sought with a large enough effect in the main read-out, with a control signal flat, not every such curve was filed as active)
Summary of the method: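 Read-out: ratio of filter-corrected green (IkappaBalpha fusion) to red (native) luciferase signal in doxycycline-induced TMD8 cells after 4 h at 37C. Titration spanned 46 uM–3 nM; Data were normalised to basal cells and 10 uM MG-132 wells.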

[15] = Quantitative high throughput screen for delayed death inhibitors of the malarial parasite plastid, 96 hour incubation (AID 488745);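 also: luciferase-expressing P. falciparum in erythrocytes at 2% hematocrit and 0.1% parasitemia; series mostly up to about 29 µM; nearly all actives have a fitted effect of over 70% in size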
Summary of the method: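 Growth of reporter-bearing P. falciparum in red cells is measured after 96 h with compound, covering two erythrocytic cycles. Luminescence from the integrated luciferase serves as the growth signal.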

[16] = Quantitative high throughput screen for delayed death inhibitors of the malarial parasite plastid, 48 hour incubation (AID 488752); also: nearly all actives have a fitted effect of over 65% in size
Summary of the method: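 One parasite generation (48 h, 37 C, 5% CO2) of luciferase-reporter P. falciparum in erythrocytes is run with test compound; decreased luminescence indicates inhibited growth.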

[17] = biological target: Thioredoxin reductase 1, cytoplasmic (Rattus norvegicus) (UniProt O89049); assay: qHTS Assay for Inhibitors of Mammalian Selenoprotein Thioredoxin Reductase 1 (TrxR1) (AID 488773); conditions: Potency: inhibition;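 also: drop in NADPH fluorescence over an 8 min run after selenite addition; series mostly up to about 57 µM; nearly all actives have a fitted effect of over 40% in size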
Summary of the method: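 Steps: enzyme (90 nM) plus NADPH (400 uM final), 5 min at ~22 deg C; compound added, 15 min; selenite (400 uM final) added; fluorescence followed for 8 min. Concentration-response curves derived from the normalized delta values.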

[18] = biological target: Transient receptor potential cation channel subfamily V member 1 (Homo sapiens) (UniProt Q8NER1); assay: HTS Assay for Compounds that Act as Enhancers of the Vanilloid Receptor 1 (AID 488979)
Summary of the method: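 Calcium influx kinetics via Fluo-8 (480/520 nm) in TRPV1-expressing cells, 2000/well cultured overnight at 35.5C. Compound-alone read 3 min (agonist phase), followed by EC20 capsaicin challenge for 2 min (enhancer phase).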

Measured: Potency

CN(C)CCC=C1c2ccccc2C=Cc2ccccc21
active: [13] 1 µM
not listed: [14] | [15] | [16] | [17] | [18]
inactive: all other assays above

CC(C)Cc1ccc(C(C)C(=O)O)cc1 (centres undefined)
not listed: [1] | [6] | [18]
inactive: all other assays above

COc1ccc(CCN(C)CCCC(C#N)(c2ccc(OC)c(OC)c2)C(C)C)cc1OC (centres undefined)
inactive: [2] | [3] | [4] | [9] | [10] | [11] | [12] | [13]

COc1cc2nc(N3CCN(C(=O)c4ccco4)CC3)nc(N)c2cc1OC
not listed: [1] | [6] | [7] | [15] | [16] | [17] | [18]
inactive: all other assays above

CC#C[C@]1(O)CC[C@H]2[C@@H]3CCC4=CC(=O)CCC4=C3[C@@H](c3ccc(N(C)C)cc3)C[C@@]21C
active: [7] 11.9 µM | [8] 25.1 µM | [12] 2.31 µM
not listed: [10] | [14] | [15] | [16] | [17] | [18]
inactive: all other assays above

COc1ccccc1N1CCN(CC(O)COc2cccc3ccccc23)CC1 (centres undefined)
active: [8] 39.8 µM
not listed: [7] | [14] | [15]
inactive: all other assays above

Clc1ccc2c(c1)C(N1CCNCC1)=Nc1ccccc1O2
not listed: [8] | [11] | [13] | [14] | [15] | [16] | [18]
inactive: all other assays above

CN1C(C(=O)Nc2ccccn2)=C(O)c2ccccc2S1(=O)=O
not listed: [8] | [14] | [15] | [17]
inactive: all other assays above
